Compound activity: PubChem BioAssay, National Center for Advancing Translational Sciences (NCATS)
FUS suppressor – qHTS for Suppressors of FUS Proteinopathy: Primary screen using FUS-linked yeast assay | S. cerevisiae FUS-expressing, growth rescue, OD600, 24 h | Potency, µM (series often up to 76.6 µM), actives largely listed as activators | 0.24% of 390,000 active | AID 1347120, 2019;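 note: plate controls were DMSO vehicle for no effect and reference control for full effect; nearly all actives have a fitted effect of over 55% in size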
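Compound concentration series was pinned onto galactose-induced FUS-expressing yeast seeded at OD 0.005. Plates sat 24hr at 30C; absorbance at 600 nm gave growth. DMSO served as background control.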
aSyn rescue – qHTS of alpha-syn Inhibitors; Yeast expressing alpha-synuclein, growth rescue, BacTiter-Glo, 24 h; Potency, µM (series often up to 46.1 µM), inactives show top-dose growth rescue (activation), hits mostly activators; 0.14% of 370,000 active; AID 652106, 2013; note: % of control where 0% means no effect; nearly all actives have a fitted effect of over 65% in size
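Rescue of yeast growth: cells expressing toxic alpha-synuclein, induced in galactose at OD600 0.02, incubated with compound 24 h at 30 C. ATP luminescence quantified growth; inhibitors of toxicity appear as activators.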
TDP-43 yeast inh – qHTS of TDP-43 Inhibitors; AID 652104, 2013; 1.8% of 410,000 active; TDP-43 expressing yeast growth rescue, BacTiter-Glo, 24 h; Potency, µM (top dose mostly 46.1 µM), for the others: at the highest dose growth rescue (activation), actives largely listed as activators; note: % of control where 0% means no effect; nearly all actives have a fitted effect of over 50% in size
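In this qHTS, compounds that restore growth of yeast expressing TDP-43 appear as activators. Cells (OD600=0.02, galactose medium, raffinose-pregrown) are incubated with compound 24 hr at 30 deg C and growth is quantified by BacTiter-Glo.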
Abeta yeast res – qHTS for compounds that reverse cellular toxicity of Amyloid beta (A-beta) peptide in yeast: Primary Screen. yeast expressing A-beta42, growth rescue, OD600, 48 h; response scale: 0% DMSO, 100% iron-clioquinol control. Potency, µM (top dose mostly 46.1 µM), actives largely listed as activators. 0.063% of 410,000 active. AID 1347071, 2019; note: nearly all actives have a fitted effect of over 55% in size
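Yeast A-beta toxicity model in growth medium with pinned compounds, 48 h at 30 C; growth read as absorbance at 600 nm. Normalized to FeCl3/clioquinol equimolar mix (positive) and DMSO (negative).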
* = called active by the depositor; i = inactive; ? = inconclusive; nt = no result given; [ ] = remark or other dose. Shown are actives, neighbours in structure and some others; about 2.1% of the full set was active somewhere. Calls come from the whole dose curve; as a rule, active = well fitted curve in the direction sought with a large enough effect; inconclusive = small, poorly fitted or top-dose-only effect, or another doubt; inactive = no such curve, though single readings can be large; an effect the other way counts as inactive or inconclusive. Potency is the fitted concentration of half-maximal effect.

SMILES | FUS suppressor | aSyn rescue | TDP-43 yeast inh | Abeta yeast res
O=C(Cn1ncc(Cl)c(Cl)c1=O)c1ccc2c(c1)OCCO2 | nt | ? | 22µM* | i
COc1ccc(-c2ccnc3c(Br)c(C)nn23)cc1 | i | 0%[1.84 µM] | 11µM* | i
CCCCN(CC)C(=O)Cn1nc(C)c2c(C)n(-c3ccccc3)nc2c1=O | i | nt | 3% | i
O=c1c2cc3cc(Cl)ccc3nc2ncn1CCc1c[nH]c2ccccc12 | i | nt | nt | nt
O=C(NC1CC1c1ccccc1)N1CCC(c2nc3ccc(Cl)cc3[nH]2)CC1 (stereo unspecified) | i | nt | nt | nt
Cc1ccccc1CC1C(=O)Nc2ccc(Br)cc21 (stereo unspecified) | i | nt | 13µM* | ?
O=C(O)c1cccc(N2C(=O)CSC2=S)c1 | i | 35µM* | ? | i
Cc1ccc(C)c(N2CCN(S(=O)(=O)c3ccc(-c4cc(C(F)(F)F)on4)s3)CC2)c1 | i | nt | 19% | i
CN(C)c1nc(SCCOC(=O)Nc2ccccc2)nc(N(C)C)n1 | nt | 1% | 3.2µM* | i
COc1cccc(C(=O)/C=C/c2ccc(OCC#N)c(OC)c2)c1 | i | ? | 20µM* | i
Cc1cc(C)c2cc(CN(CCN3CCCC3)C(=O)Nc3ccc(F)cc3)c(=O)[nH]c2c1 | ? | -2% | 3% | i
O=S(=O)(NCCOc1ccccc1F)c1cccc(Br)c1 | i | 9% | 13µM* | ?
Cc1nc(S(=O)(=O)c2cccc(Cl)c2)nc2c1CCC2 | nt | ? | 14µM* | i
Cc1cc(C)cc(N=c2c([N+](=O)[O-])nn(-c3ccc4c(c3)OCCO4)n2O)c1 | i | -1% | 9% | i
CNc1c(C(=O)O)ccc2c1C(=O)c1ccccc1C2=O | i | -7% | -9% | i
CC1(Cc2ccc(Cl)cc2)C(=O)Nc2c(Cl)ccc(Cl)c21 (stereo unspecified) | i | ? | -26% | i
CCOC(=O)[C@@]12CCCC3=C1N(CCC3)C(=O)[C@H]2CC(=O)NCc1cccs1 | i | nt | nt | nt
Cc1ccc(CCNC(=O)CSCc2nc(-c3ccc(C)cc3)oc2C)cc1 | i | nt | 25µM* | i
O=C(c1ccc2c(=O)n3c(nc2c1)CCCCC3)N1CCN(c2cccc(Cl)c2)CC1 | ? | 1% | 35µM* | i
COc1ccc(C(=O)O)cc1NCc1ccc(C)s1 | i | 14% | 3.2µM* | i
COc1cccc(NS(=O)(=O)c2ccc(-c3cc(C)no3)s2)c1 | i | nt | -17% | i
O=C(O)/C=C/c1ccccc1Oc1ccccc1 | i | 30% | 18µM* | i
CCc1cc(=O)oc2cc3oc(C)c(C)c3cc12 | i | 4% | 3.5µM* | i
O=C(Nc1nncs1)C1COc2ccccc2O1 (stereo unspecified) | i | -2% | -13% | i
Cn1ncc2c(Nc3ccc4ccccc4c3)ncnc21 | i | -6% | 10µM* | i
SMILES | FUS suppressor | aSyn rescue | TDP-43 yeast inh | Abeta yeast res
O=C(c1ccc(Cl)cc1)c1ccc(CN2C(=O)c3ccccc3C2=O)o1 | i | 10% | 14µM* | i
COc1ccc(C2C(C(=O)Nc3ccccc3)=C(C)Nc3nc(-c4ccccc4Cl)nn32)cc1OC (stereo unspecified) | ? | nt | 28% | i
CCc1ccc(OCC(=O)NCc2ccco2)c(Br)c1 | i | -3% | 13µM* | i
COC(=O)c1cc(-c2ccc(C(C)(C)C)cc2)c(=O)n2c1CCC2 | i | nt | nt | nt
Cc1snc(SCC(=O)c2ccc(F)cc2)c1C#N | i | 22% | ? | i
Cc1ccc(S(=O)(=O)NCC(=O)NCC2COc3ccccc3O2)cc1C (stereo unspecified) | i | -4% | 5% | i
Cc1ccc(-c2csc3ncnc(N4CCN(C(=O)c5ccco5)CC4)c23)cc1 | nt | 3% | ? | i
COCCNc1nc(Oc2cccc(NC(C)=O)c2)c2sc(-c3ccccc3)cc2n1 | i | 4% | 34% | i
CC(C)c1ccc(C(=O)Nc2cc(Cl)ccc2C(=O)O)cc1 | i | nt | nt | nt
c1ccc2c(Nc3nc(-c4ccncc4)nc4ccccc34)cccc2c1 | i | 5% | 2% | i
CCOC(=S)SCC(=O)Nc1nccs1 | i | -8% | 22µM* | i
COc1ccccc1CC(=O)N1CCN(c2cccc(Cl)c2)CC1 | i | 3% | 13µM* | i
O=S(=O)(c1ccc(OC(F)(F)F)cc1)N1CCN(c2nc(-c3cccs3)nc3ccccc23)CC1 | nt | 2% | nt | nt
Cc1ccccc1S(=O)(=O)Nc1nc2ccccc2nc1N1CCOCC1 | i | 4% | 18µM* | i
COC(=O)c1ccccc1NC(=O)/C=N/O | i | 6% | 23% | i
C=CCN1[C@H](C)COc2cccc(F)c2S1(=O)=O | i | nt | nt | nt
C=CCN1[C@H](C#N)[C@@H](c2ccc(C#Cc3cccc(OC)c3)cc2)[C@H]1CO | i | nt | nt | nt
Nn1c(SCC(=O)Nc2ccc(OCc3ccccc3)cc2)nnc1-c1cc(-c2ccc(F)cc2)n[nH]1 | i | nt | nt | nt
CCn1cc(C(=O)OCC(=O)OC2CC(C)CCC2C(C)C)c(=O)c2ccc(C)nc21 (stereo unspecified) | ? | 0% | 22µM* | i
COC(=O)[C@]12C[C@H](CC(=O)N3CCOCC3)C(=O)N(CCc3ccc(OC)c(OC)c3)C1=C[C@H](C1CCCC1)O[C@@H]2C | i | nt | nt | nt
COC[C@@H](OC(C)=O)[C@H]1OCc2ccccc2[C@@H]1/C=C/c1ccccc1 | i | nt | nt | nt
Cc1ccc(C(=O)N2CCN(S(=O)(=O)c3cc(Br)ccc3Br)CC2)o1 | i | -33% | 20µM* | i
CS(=O)(=O)c1ccc2nc(NC(=O)c3ccc(Cl)cc3)sc2c1 | i | 4% | nt | i
COc1ccc(C2C(C(=O)Nc3ccc(Cl)cc3)CCC(=O)N2c2ccc(OC)cc2)cc1 (stereo unspecified) | i | nt | nt | nt
COc1ccc(Nc2ncnc3c2nc2n3CCCC2)cc1Cl | i | nt | 13µM* | i
CCN(CC)S(=O)(=O)c1ccc(N2CCOCC2)c(NC(=O)c2ccc(F)cc2)c1 | i | 2% | ? | i
O=C(COc1ccccc1)NNC(=S)NC(=O)c1ccc(Cl)cc1Cl | i | ? | 3.5µM* | ?
